Measurements from PubChem BioAssay AID1259421 (Broad Institute, 2018).
Several values for one entry are separate records, joined by “and”; a condition that tells them apart may be missing. Equal values may be shown once. About 610 (9.5%) of roughly 6,400 compounds were called active. The sample holds actives, similar compounds and a random draw of the others, so the mix is not that of the screen. Unmarked numbers belong to inactive results. Cut-off read from the data, not from the text of the source: active = activity change below about -70%; inconclusive = no clear call, values can overlap the other calls; inactive = above that.

assay: Toxoplasma gondii ME49Luc growth in HeLa cells, luciferase, no IFN-y, primary screen (AID 1259421); settings: T. gondii ME49Luc in HeLa, 72 h, hits give low values, concentration not given here

Question: Which activity change, negative = inhibition does the source give for `CCCCOc1ccc(CC(=O)NO)cc1` here?
Answer: -24.4% and -36.9%

Question: With `Clc1cccc2c1CN(C1=NCCN1)C2` as the compound, how does the activity change, negative = inhibition read?
Answer: 4.53% and 6.96%

Question: With `CC(=O)O[C@]1(C(C)=O)CCC2C3C[C@H](C)C4=CC(=O)CC[C@]4(C)C3CC[C@@]21C` (some centres not stated) as the compound, how does the activity change, negative = inhibition read?
Answer: 15%

Question: For `Nc1ncnc2c1ncn2[C@@H]1O[C@H](CO)[C@@H](O)[C@@H]1O`, which activity change, negative = inhibition is on record?
Answer: -51.5%

Question: Which activity change, negative = inhibition does the source give for `CCOc1ccc(Nc2nc(-c3c(C)nc4ccccn34)cs2)cc1` here?
Answer: -74% (active)

Question: With `CCOC(=O)c1cc(C#N)c(N2CCC(C(=O)NS(=O)(=O)Cc3ccccc3)CC2)nc1C` as the compound, how does the activity change, negative = inhibition read?
Answer: 13.4%

Question: For `CCC(C)[C@H]1O[C@]2(C=C[C@@H]1C)C[C@@H]1C[C@@H](C/C=C(\C)[C@@H](OC3C[C@H](OC)C(O[C@H]4C[C@H](OC)[C@@H](NC(C)=O)[C@H](C)O4)[C@H](C)O3)[C@@H](C)/C=C/C=C3\CO[C@@H]4[C@H](O)C(C)=C[C@@H](C(=O)O1)[C@]34O)O2` (some centres not stated), which activity change, negative = inhibition is on record?
Answer: -6.74%

Question: With `O=C(CCCCCCC(=O)Nc1ccccc1)NO` as the compound, how does the activity change, negative = inhibition read?
Answer: -84% (active) and -91.4% (active) and -89.3% (active)

Question: For `CCC(=O)c1ccc(OCC(O)CN2CCN(c3ccccc3)CC2)cc1` (configuration not stated), which activity change, negative = inhibition is on record?
Answer: 9.53%

Question: Which activity change, negative = inhibition does the source give for `CNc1cc(OC)c(C(=O)NC2CCN(Cc3ccccc3)C2C)cc1Cl` (configuration not stated) here?
Answer: 3.06%

Question: For `C#Cc1cccc(Nc2ncnc3cc(OC)c(OCCCCCCC(=O)NO)cc23)c1`, which activity change, negative = inhibition is on record?
Answer: -82.6% (active)

Question: With `Cc1cccc(Oc2cnc(=O)[nH]c2)c1` as the compound, how does the activity change, negative = inhibition read?
Answer: 9.21%

Question: For `CCOc1cc(C(=O)Nc2ccc(Cl)c(-c3nc4ccccc4[nH]3)c2)cc(OCC)c1OCC`, which activity change, negative = inhibition is on record?
Answer: -69.9%

Question: With `FC(F)OC(Cl)C(F)(F)F` (configuration not stated) as the compound, how does the activity change, negative = inhibition read?
Answer: 4.04%

Question: With `CCCCCCCCCCCCCCCCn1cc[n+](Cc2ccccc2)c1C` as the compound, how does the activity change, negative = inhibition read?
Answer: -85.6% (active)

Question: Which activity change, negative = inhibition does the source give for `COc1ccc(CN(CCN(C)C)c2ccccn2)cc1` here?
Answer: 18% and 6.75%

Question: Which activity change, negative = inhibition does the source give for `CCN(CC)CCNC(=O)c1ccc(NC(C)=O)cc1` here?
Answer: 6.42% and 2.78%

Question: For `CC(=O)O[C@@H]1CC2C(C)(C)[C@H](O)CC[C@]2(C)C2CC[C@@]3(C)[C@H](c4ccoc4)OC(=O)C4OC43[C@@]21C` (some centres not stated), which activity change, negative = inhibition is on record?
Answer: 14.1%

Question: For `C=C1CC[C@H](O)C/C1=C/C=C1\CCC[C@]2(C)[C@@H]([C@H](C)CC[C@@H](O)C(C)(C)O)CC[C@@H]12`, which activity change, negative = inhibition is on record?
Answer: 1.97%

Question: For `CC1=CC(=O)C2C(C)(C)CCC[C@]2(C)[C@@]1(O)CCc1ccoc1` (some centres not stated), which activity change, negative = inhibition is on record?
Answer: 1.47%

Question: For `CC[C@@H](Nc1c(Nc2cccc(C(=O)N(C)C)c2O)c(=O)c1=O)c1ccc(C)o1`, which activity change, negative = inhibition is on record?
Answer: -16.5%

Question: Which activity change, negative = inhibition does the source give for `OC(c1ccccc1)C1CCN(CCc2ccccc2)CC1` (configuration not stated) here?
Answer: 5.4% and 0.692%
